Assay results reported in PubChem BioAssay (NCATS).
Values joined by “and” are separate entries in the source; they are usually repeats but may differ in a detail not shown here. Equal values may be shown once. Records with an inconclusive call do not appear. Active and inactive are the calls of the source. Unless noted, calls come from the whole dose curve; as a rule, active = well fitted curve in the direction sought with a large enough effect; inconclusive = small, poorly fitted or top-dose-only effect, or another doubt; inactive = no such curve, though single readings can be large; an effect the other way counts as inactive or inconclusive.

Key:
[1] = biological target: Estrogen receptor (Homo sapiens) (UniProt P03372); experiment: qHTS assay for small molecule agonists of estrogen receptor alpha signaling (AID 588514; calls by dose curve;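 note: 0% = vehicle only and 100% = reference agonist; nearly all actives have a fitted effect of over 70% in size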); details: ER-alpha-UAS-bla HEK293, beta-lactamase ratio, 18 h, percent of full estradiol response, vehicle zero; series mostly up to 76.8 µM
How it was run: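 EC50 and efficacy came from Hill fits of beta-lactamase reporter signal (CCF4 dye, 2 h at room temperature) scaled between DMSO and 20 nM 17-beta-estradiol. Agonist mode: HEK293 ER-alpha-UAS-bla cells in charcoal/dextran-stripped serum medium, 18 h compound exposure at 37 C.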

[2] = biological target: Nuclear receptor ROR-gamma (Homo sapiens) (UniProt P51449); experiment: qHTS assay for small molecule antagonists of the retinoid-related orphan receptor gamma (ROR-gamma) signaling pathway (AID 651802); details: ROR-gamma antagonist cell reporter assay; series mostly up to 92.2 µM;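 note: CHO cells with doxycycline-induced ROR-gamma expression; luciferase reporter luminescence driven by ROR response element; % is set by controls: 0 for no effect and ±100 for the full control effect; nearly all actives have a fitted effect of over 60% in size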
How it was run: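 Luminescence (One-Glo, 30 min RT) measured 16 h after compound addition and doxycycline induction at 37C. Reporter: RORE-luciferase under TET-inducible ROR-gamma in CHO cells.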

[3] = biological target: Androgen receptor (Homo sapiens) (UniProt P10275); experiment: qHTS assay for small molecule agonists of androgen receptor signaling (AID 588515; active = well fitted curve in the direction sought with a large enough effect in the signal ratio, with a control signal flat; the % refers to the signal ratio; note: % is set by controls: 0 for no effect and ±100 for the full control effect); details: AR-UAS-bla HEK293, beta-lactamase ratio, agonist 16 h; active compounds read high
How it was run: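 Stimulation of an AR-responsive β-lactamase reporter in GripTite HEK293 cells was measured after 16 h compound exposure at 37 °C, via CCF4 fluorescence after 2 h RT. EC50 from Hill fits, normalized to R1881 at 30 nM.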

[4] = biological target: Androgen receptor (Homo sapiens) (UniProt P10275); experiment: qHTS assay for small molecule antagonists of androgen receptor signaling (AID 588516; active = well fitted curve in the direction sought with a large enough effect in the signal ratio, with a control signal flat, not every such curve was filed as active; the % refers to the signal ratio; note: % is set by controls: 0 for no effect and ±100 for the full control effect); details: AR-UAS-bla HEK293, beta-lactamase ratio, antagonist mode, 16 h; series mostly up to 76.8 µM
How it was run: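 HEK293 AR-UAS-bla cells, 10% dialyzed FBS medium; cpd titration + R1881 10 nM final, 16 h 37 C; CCF4 2 h RT; FRET ratio; IC50/efficacy via Hill fit.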

[5] = qHTS assay to identify small molecules that stimulate interleukin-8 (IL-8) secretion (AID 651758; active = well fitted activation curve with a large enough effect in the signal ratio; the % refers to the signal ratio; note: 0% is about no effect); details: HTRF ratio (665/615); series mostly up to 92.2 µM
How it was run: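 Quantitative HTS in THP-1 monocytic cells at 2000 cells per well, with 16 hrs compound incubation at 37 C. IL-8 in the medium was then quantified by HTRF immunoassay, read after 1-3 hrs at room temperature.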

[6] = S16 Schwann cell PMP22 intronic element beta-lactamase assay (AID 624044; calls by dose curve;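 note: 0% = DMSO and -100% = potassium clavulanate positive control; nearly all actives have a fitted effect of over 15% in size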); details: S16 rat Schwann cells, PMP22 element beta-lactamase FRET, 24 h; series mostly up to 17.1 µM
How it was run: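 Beta-lactamase reporter under a PMP22 intronic regulatory element in stable S16 rat Schwann cells; 24 h compound exposure. 460 nm blue signal normalized between DMSO (0%) and potassium clavulanate, with 535 nm FRET tracking viability; curves classed by r2 and response.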

[7] = biological target: Guanine nucleotide-binding protein G(i) subunit alpha-1 (Homo sapiens) (UniProt P63096); experiment: qHTS Assay for Inhibitors of RGS12 GoLoco Motif Activity (Green Fluorophore) (AID 879); details: Galphai1/FITC-RGS12 GoLoco peptide, fluorescence polarization; series mostly up to 57.1 µM;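 note: 0% = labeled peptide with Gαi1 and full inhibition = labeled peptide alone without protein; negative values mean loss of peptide binding seen as reduced polarization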
How it was run: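 A drop in FITC polarization marked displacement of the FITC-tagged RGS12 GoLoco peptide (10 nM) from Gαi1 (50 nM). Compounds were incubated 10 min at room temperature in Tris pH 7.5 buffer containing 150 mM NaCl, 0.1 mM GDP and 0.05% NP40; unlabeled peptide titration served as control.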

[8] = qHTS Assay for Identification of Small Molecule Antagonists for NFkB Signaling Pathway (AID 895; active = well fitted inhibition curve with a large enough effect in the signal ratio, with a control signal flat, not every such curve was filed as active; the % refers to the signal ratio; note: % is set by controls: 0 for no effect and ±100 for the full control effect); details: NFkB beta-lactamase reporter cells, FRET ratio 460/530, stimulated with 10 pM TNF alpha; series mostly up to 38.3 µM
How it was run: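 NFkB-bla ME-180 cervical carcinoma cells with beta-lactamase reporter under NFkB response element; compounds added, then TNF alpha at 10 pM final (EC50), 5 h at 37 C. LiveBLAzer substrate 2 h, room temperature; emission 460/530 nm at 405 nm excitation.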

[9] = qHTS Assay for Identification of Small Molecule Agonists for Thrombopoietin (TPO) Signaling Pathway (AID 917); details: TPO signaling pathway reporter cells, agonist qHTS, stimulated with TPO at its EC50; series mostly up to 38.5 µM; note: % is set by controls: 0 for no effect and ±100 for the full control effect
How it was run: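 Ba/F3 (mouse) + hTPO receptor + GpIIb-promoter luciferase; IL-3 withdrawn overnight; compound + 26 pM TPO (EC50), 24 hrs, 37 C, 5% CO2; Steadylite luminescence, 10 min RT.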

[10] = biological target: Pyruvate kinase (Leishmania mexicana) (UniProt Q27686); experiment: qHTS Validation Assay for Inhibitors of Leishmania Mexicana Pyruvate Kinase (AID 945);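 note: 0% = DMSO only neutral control wells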; details: purified L. mexicana pyruvate kinase, enzyme activity, E451W mutant enzyme; series mostly up to 57.5 µM
How it was run: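 Read-out: luminescence from PKLight stop/detection reagent, data normalized to DMSO. Reaction: 0.2 nM E451W LmPYK, 0.5 mM PEP, 0.1 mM ADP, pH 7.2, 1 h room temperature.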

[11] = biological target: Pyruvate kinase PKM (Homo sapiens) (UniProt P14618); experiment: qHTS Assay for Activators of Human Muscle Pyruvate Kinase (AID 954; active = well fitted curve in the direction sought with a large enough effect, not every such curve was filed as active;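 note: 0% = uninhibited enzyme and -100% = no enzyme or full thiadiazolimine inhibition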); details: purified human muscle pyruvate kinase, luciferase-coupled luminescence, 1 h; series mostly up to 57.5 µM
How it was run: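 ATP production by PKM2 detected via luciferase luminescence after 1 h room-temperature reaction (0.1 nM enzyme, PEP at Km 0.5 mM, ADP 0.1 mM, pH 7.2 imidazole buffer). Inhibition scaled to no-enzyme control; activation referenced to 0.3 nM enzyme wells.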

[12] = biological target: Alpha-galactosidase A (Homo sapiens) (UniProt P06280); experiment: Counterscreen for Glucocerebrosidase Inhibitors: qHTS Assay for Human alpha-Galactosidase at pH 4.5 (AID 992); details: purified enzyme, fluorogenic substrate; series mostly up to 76.9 µM; note: 0% is about no effect
How it was run: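 Fluorogenic 1536-well qHTS at pH 4.5 (citrate, Tween-20): 2 nM enzyme, 80 uM 4-MU-alpha-galactoside, 20 min room temperature, NaOH/glycine stop. Titration 0.7 nM to 77 uM, data normalized to no-enzyme and full-activity controls, Hill-fitted AC50.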

[13] = biological target: alpha-glucosidase (Oryza sativa, rice) (UniProt Q653V4); experiment: Counterscreen for Glucocerebrosidase Inhibitors: qHTS Assay for Rice alpha-Glucosidase at pH 5.0 (AID 997); details: rice alpha-glucosidase enzyme activity; series mostly up to 76.9 µM;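 note: 0% = full activity with enzyme and -100% = basal without enzyme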
How it was run: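 Endpoint fluorogenic assay at pH 5.0: compounds (0.7 nM to 77 uM) titrated against 4 nM rice enzyme and 400 uM 4-MU-alpha-glucoside for 20 min at room temperature; NaOH/glycine stop, read ex 365/em 440 nm, Hill-fitted AC50.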

Sequence of Androgen receptor (Homo sapiens) (P10275 whole entry, looked up): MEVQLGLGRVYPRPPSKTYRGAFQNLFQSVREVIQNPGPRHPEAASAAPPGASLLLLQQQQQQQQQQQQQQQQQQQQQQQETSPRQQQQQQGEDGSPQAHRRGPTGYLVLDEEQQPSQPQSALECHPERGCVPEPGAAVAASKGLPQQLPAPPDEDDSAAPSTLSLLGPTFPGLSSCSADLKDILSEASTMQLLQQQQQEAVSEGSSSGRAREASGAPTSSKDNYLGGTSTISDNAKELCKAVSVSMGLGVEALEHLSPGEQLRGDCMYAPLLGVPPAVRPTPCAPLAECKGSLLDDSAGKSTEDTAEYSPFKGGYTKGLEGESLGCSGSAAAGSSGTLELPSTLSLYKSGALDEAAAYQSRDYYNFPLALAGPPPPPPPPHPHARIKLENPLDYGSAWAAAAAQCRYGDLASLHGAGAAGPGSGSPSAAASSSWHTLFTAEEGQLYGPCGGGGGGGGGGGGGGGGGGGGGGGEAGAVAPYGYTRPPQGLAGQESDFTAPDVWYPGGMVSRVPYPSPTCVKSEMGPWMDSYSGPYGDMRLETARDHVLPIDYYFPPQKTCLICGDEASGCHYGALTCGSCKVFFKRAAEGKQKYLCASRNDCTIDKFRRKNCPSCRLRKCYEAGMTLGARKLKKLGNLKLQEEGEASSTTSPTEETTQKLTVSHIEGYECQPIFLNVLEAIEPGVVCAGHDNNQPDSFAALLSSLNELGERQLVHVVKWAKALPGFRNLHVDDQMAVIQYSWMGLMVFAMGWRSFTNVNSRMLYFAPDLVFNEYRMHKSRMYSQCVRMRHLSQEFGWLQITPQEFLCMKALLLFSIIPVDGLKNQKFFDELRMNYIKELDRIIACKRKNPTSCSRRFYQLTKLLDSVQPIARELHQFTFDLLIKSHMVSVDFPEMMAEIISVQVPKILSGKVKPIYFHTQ
Sequence of Estrogen receptor (Homo sapiens) (P03372 whole entry, looked up): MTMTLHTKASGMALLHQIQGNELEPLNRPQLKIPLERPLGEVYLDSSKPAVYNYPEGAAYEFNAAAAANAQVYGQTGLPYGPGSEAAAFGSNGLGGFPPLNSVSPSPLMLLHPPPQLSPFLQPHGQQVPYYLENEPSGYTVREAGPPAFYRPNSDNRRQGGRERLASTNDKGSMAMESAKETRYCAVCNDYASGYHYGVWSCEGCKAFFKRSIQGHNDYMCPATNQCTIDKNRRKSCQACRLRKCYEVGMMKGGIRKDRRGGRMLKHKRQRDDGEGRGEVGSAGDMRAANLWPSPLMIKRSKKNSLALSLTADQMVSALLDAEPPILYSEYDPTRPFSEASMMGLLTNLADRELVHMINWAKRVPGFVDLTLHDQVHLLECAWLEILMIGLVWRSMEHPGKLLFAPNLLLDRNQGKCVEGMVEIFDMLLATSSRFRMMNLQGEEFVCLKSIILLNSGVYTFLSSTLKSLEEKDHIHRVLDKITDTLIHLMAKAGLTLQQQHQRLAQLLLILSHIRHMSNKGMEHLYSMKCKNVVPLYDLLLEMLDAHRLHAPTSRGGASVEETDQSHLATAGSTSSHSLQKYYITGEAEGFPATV
Sequence of Guanine nucleotide-binding protein G(i) subunit alpha-1 (Homo sapiens) (P63096 whole entry, looked up): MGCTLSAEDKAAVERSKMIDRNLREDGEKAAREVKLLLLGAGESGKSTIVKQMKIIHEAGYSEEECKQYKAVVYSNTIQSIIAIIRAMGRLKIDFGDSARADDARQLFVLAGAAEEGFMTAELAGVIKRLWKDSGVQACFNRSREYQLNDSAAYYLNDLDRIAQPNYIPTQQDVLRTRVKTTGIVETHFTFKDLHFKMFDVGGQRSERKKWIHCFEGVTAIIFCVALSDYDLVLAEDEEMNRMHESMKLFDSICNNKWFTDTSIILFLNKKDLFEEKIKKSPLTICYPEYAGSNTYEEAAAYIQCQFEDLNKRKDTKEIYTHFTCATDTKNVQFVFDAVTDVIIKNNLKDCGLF
Sequence of Pyruvate kinase (Leishmania mexicana) (Q27686 2-499 E452W): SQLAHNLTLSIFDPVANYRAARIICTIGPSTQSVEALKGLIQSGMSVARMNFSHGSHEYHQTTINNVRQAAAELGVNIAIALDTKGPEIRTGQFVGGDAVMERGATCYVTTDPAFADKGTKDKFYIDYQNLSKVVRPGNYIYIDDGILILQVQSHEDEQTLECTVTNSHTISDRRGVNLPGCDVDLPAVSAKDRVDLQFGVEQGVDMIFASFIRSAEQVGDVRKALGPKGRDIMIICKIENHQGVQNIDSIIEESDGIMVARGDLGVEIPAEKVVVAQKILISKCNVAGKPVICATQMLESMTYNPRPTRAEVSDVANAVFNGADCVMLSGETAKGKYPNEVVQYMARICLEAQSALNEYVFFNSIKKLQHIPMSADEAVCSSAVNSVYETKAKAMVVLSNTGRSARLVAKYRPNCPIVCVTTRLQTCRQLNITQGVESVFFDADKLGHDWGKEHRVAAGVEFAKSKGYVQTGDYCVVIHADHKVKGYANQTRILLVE
Sequence of Alpha-galactosidase A (Homo sapiens) (P06280 whole entry, looked up): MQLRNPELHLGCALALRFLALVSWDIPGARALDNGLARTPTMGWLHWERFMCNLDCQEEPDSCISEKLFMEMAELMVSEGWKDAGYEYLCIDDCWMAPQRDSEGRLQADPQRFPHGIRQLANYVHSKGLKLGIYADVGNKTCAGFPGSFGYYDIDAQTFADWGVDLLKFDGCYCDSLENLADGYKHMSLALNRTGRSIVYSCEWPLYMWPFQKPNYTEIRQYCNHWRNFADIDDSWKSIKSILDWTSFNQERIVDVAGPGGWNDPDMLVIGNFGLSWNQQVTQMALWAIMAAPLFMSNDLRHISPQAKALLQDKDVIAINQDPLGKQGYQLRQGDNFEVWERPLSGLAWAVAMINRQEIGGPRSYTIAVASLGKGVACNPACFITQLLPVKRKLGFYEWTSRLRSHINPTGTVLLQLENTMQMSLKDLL
Sequence of Nuclear receptor ROR-gamma (Homo sapiens) (P51449 whole entry, looked up): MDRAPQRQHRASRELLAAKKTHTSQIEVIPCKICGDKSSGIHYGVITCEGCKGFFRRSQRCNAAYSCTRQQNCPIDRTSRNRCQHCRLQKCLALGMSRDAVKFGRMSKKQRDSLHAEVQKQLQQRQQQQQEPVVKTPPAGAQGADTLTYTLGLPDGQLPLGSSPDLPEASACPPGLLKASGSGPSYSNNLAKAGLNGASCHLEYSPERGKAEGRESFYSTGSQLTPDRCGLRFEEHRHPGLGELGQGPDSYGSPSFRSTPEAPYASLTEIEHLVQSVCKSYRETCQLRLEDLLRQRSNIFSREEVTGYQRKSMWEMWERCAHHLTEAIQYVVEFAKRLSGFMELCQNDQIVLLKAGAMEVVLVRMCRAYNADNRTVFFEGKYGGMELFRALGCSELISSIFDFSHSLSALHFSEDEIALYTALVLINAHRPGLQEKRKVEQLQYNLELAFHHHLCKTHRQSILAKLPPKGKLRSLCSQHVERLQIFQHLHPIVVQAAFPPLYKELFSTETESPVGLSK
Sequence of Pyruvate kinase PKM (Homo sapiens) (P14618 whole entry, looked up): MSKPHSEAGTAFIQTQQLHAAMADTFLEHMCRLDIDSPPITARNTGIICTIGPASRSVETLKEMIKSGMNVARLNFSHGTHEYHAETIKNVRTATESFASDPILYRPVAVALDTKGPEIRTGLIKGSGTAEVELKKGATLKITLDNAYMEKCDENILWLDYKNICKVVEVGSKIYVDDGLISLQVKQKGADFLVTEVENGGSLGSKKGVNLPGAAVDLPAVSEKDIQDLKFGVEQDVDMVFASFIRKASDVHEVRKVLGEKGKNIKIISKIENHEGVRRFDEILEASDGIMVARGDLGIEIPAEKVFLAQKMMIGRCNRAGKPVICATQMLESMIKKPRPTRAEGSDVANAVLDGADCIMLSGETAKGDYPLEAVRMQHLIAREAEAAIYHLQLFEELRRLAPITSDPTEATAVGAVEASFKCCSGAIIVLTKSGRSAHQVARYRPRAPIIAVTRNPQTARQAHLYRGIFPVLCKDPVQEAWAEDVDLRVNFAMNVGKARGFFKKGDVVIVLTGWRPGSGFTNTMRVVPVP

COS(C)(=O)=O
inactive: outcome [1] | outcome [2]

C=C(C)[C@H]1CC=C(C)C(=O)C1
inactive: activation [3] 12.8% and -1.39% | outcome [4] | outcome [5]

C[C@@H]1CCC[C@H](C)N1NC(=O)c1ccc(Cl)c(S(N)(=O)=O)c1
inactive: outcome [6]

CN1[C@@H]2CC[C@H]1CC(OC(=O)[C@@H](O)c1ccccc1)C2 (stereo partly drawn)
inactive: Potency [7] | Potency [8] | outcome [9] | outcome [10] | outcome [11] | outcome [12] | outcome [13]
